# Screens: PubChem BioAssay, National Center for Advancing Translational Sciences (NCATS)
# GAA spleen mod = qHTS Assay for Inhibitors and Activators of Human alpha-Glucosidase From Spleen Homogenate | Lysosomal alpha-glucosidase (Homo sapiens), P10253 | human spleen homogenate, 4-MU-alpha-glucoside fluorescence | Potency, µM (titrated, usually from 79.9 µM), for inactives: top-dose activity change, negative = inhibition, usual class: inhibitors | 240,000 tested, 0.006% active;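 note: potency is the fitted concentration of half-maximal effect; 0% = enzyme with vehicle and -100% = no enzyme basal signal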
#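 Compounds were titrated against alpha-glucosidase in spleen homogenate at pH 5.0, with 1 mM 4-methylumbelliferyl substrate for 40 min at 37 C. Reactions were quenched with pH 10 NaOH/glycine and fluorescence measured.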
# GLA inh pH 4.5 = qHTS Assay for Inhibitors of Human alpha-Galactosidase at pH 4.5; 230,000 tested, under 10 active; purified enzyme, 4-MU-alpha-Gal fluorescence, pH 4.5; Alpha-galactosidase A (Homo sapiens), P06280; activity change, negative = inhibition, % at 105 µM;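 note: 0% = full activity with enzyme and -100% = basal without enzyme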
# Target sequence (P06280 whole entry, looked up): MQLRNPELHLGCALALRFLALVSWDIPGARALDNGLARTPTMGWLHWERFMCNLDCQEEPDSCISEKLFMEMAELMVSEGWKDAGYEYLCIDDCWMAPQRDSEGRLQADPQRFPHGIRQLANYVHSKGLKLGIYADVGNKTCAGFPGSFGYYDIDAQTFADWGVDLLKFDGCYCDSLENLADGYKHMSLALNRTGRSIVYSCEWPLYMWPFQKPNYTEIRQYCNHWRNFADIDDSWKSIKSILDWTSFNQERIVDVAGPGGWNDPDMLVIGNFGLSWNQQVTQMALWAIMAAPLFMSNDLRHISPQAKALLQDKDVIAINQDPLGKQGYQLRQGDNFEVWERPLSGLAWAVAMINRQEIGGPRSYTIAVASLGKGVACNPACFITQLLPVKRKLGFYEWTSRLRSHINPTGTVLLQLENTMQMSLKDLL
# GAA inhib = qHTS Assay for Inhibitors of Human alpha-Glucosidase as a Potential Chaperone Treatment of Pompe Disease. Lysosomal alpha-glucosidase (Homo sapiens), P10253. purified human GAA, 4-MU-alpha-glucoside fluorescence. Potency, µM (doses to about 76.9 µM), for inactives: at the top dose activity change, negative = inhibition, usual class: inhibitors. 200,000 tested, 0.005% active. AID 1466, 2008;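 note: potency is the fitted concentration of half-maximal effect; plate controls were uninhibited enzyme wells for no effect and no-enzyme background for full effect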
#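 Compounds are titrated up to 77 uM against 4 nM human enzyme. Substrate 4-methylumbelliferyl-alpha-D-pyranoside (400 uM) reacts 20 min at room temperature in pH 5.0 buffer; liberated 4-methylumbelliferone is read at 440 nm.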
# GAA glycogen mod = qHTS Assay for Inhibitors and Activators of Human alpha-Glucosidase Cleavage of Glycogen | recombinant GAA, glycogen substrate, Amplex Red glucose oxidase fluorescence | Potency, µM (series often up to 76.4 µM), without a hit: at the top dose activity change, negative = inhibition, usual class: inhibitors | 300,000 tested, 0.38% active;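 note: potency is the fitted concentration of half-maximal effect; 0% = full enzyme reaction and -100% = no-enzyme basal signal; the screen sought inhibitors and activators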
#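 Recombinant human enzyme (4 nM); glycogen substrate; 37 C, 40 min, pH 5.0. Readout: coupled glucose oxidase/Amplex Red fluorescence.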
# aGal spleen mod = qHTS Assay for Inhibitors and Activators of Human alpha-Galactosidase From Spleen Homogenate | Alpha-galactosidase A (Homo sapiens), P06280 | human spleen homogenate, 4MU-alpha-Gal fluorescence, 40 min | Potency, µM (titrated, usually from 80 µM), inactives show top-dose activity change, negative = inhibition, hits mostly inhibitors | 240,000 tested, 0.008% active;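 note: potency is the fitted concentration of half-maximal effect; 0% = enzyme with vehicle and -100% = no enzyme basal signal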
#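 Human spleen homogenate (1 ug) was the enzyme source, with 4-methylumbelliferyl-alpha-D-galactopyranoside (1 mM final) in pH 5.0 citrate buffer with 0.01% Tween-20. Compounds were titrated; after 40 min at 37C, NaOH/glycine stop, 4-MU fluorescence read; AC50 from Hill fits.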
# N370S GC mod = qHTS Assay for Inhibitors and Activators of N370S glucocerebrosidase as a Potential Chaperone Treatment of Gaucher Disease; Potency, µM (titrated, usually from 59.4 µM), for inactives: top-dose activity change, negative = inhibition, hits mostly inhibitors; 330,000 tested, 0.092% active; Lysosomal acid glucosylceramidase (Homo sapiens), P04062; AID 2101, 2009; N370S GC spleen homogenate, 4MU-glucoside fluorescence;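 note: potency is the fitted concentration of half-maximal effect; 0% = full enzyme activity and -100% = no enzyme basal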
# An asterisk follows results filed as active; ? = inconclusive; / = no result shown; ! = not confirmed by another sample; [ ] = dose if it differs, or a comment. A selection: hits, their analogues and other compounds. The true share with any hit is near 0.43%. Calls come from the whole dose curve; as a rule, active = well fitted curve in the direction sought with a large enough effect; inconclusive = small, poorly fitted or top-dose-only effect, or another doubt; inactive = no such curve, though single readings can be large; an effect the other way counts as inactive or inconclusive.
SMILES,GAA spleen mod,GLA inh pH 4.5,GAA inhib,GAA glycogen mod,aGal spleen mod,N370S GC mod
O=C(CC(c1ccccc1)c1cc(Br)ccc1O)NCCN1CCOCC1 (configuration not stated),-27%,5,0%,28%,40µM*,6%
O=[N+]([O-])c1ccccc1/C=N\Nc1nccs1,/,/,/,/,/,-9%
N#C/C(=C\c1ccc(O)c(O)c1)S(=O)(=O)c1ccccc1,-7%,-22,-7%,7.1µM*,3%,-17%
Oc1ccc(C(c2nnnn2C2CCCCC2)N2CCOCC2)cc1 (configuration not stated),-6%,6,8%,-5%,-3%,-19%
Cc1ccc(CNc2ncc(-c3ccc4c(c3)OCO4)n2C)cc1,-4%,-9,-3%,20µM*,-5%,1%
Cc1cccnc1Nc1nc(-c2ccc(O)c(O)c2)cs1,-1%,0,?,7.1µM*,0%,-14%
Cc1ccnc(Nc2nc(-c3ccc(O)c(O)c3)cs2)c1,/,/,/,6.3µM*,/,1%
CCOC(=O)c1c(/N=C/c2ccc(O)cc2O)sc2c1CCC2,-12%,-15,2%,35µM*,-9%,-15%
NC(=O)c1ccc(N2CCN(c3ccc(O)cc3)CC2)c([N+](=O)[O-])c1,-3%,5,10%,5µM*,0%,-9%
CC(=O)c1ccc(NC(=O)COc2ccccc2-c2nc(C(C)C)no2)cc1,/,/,/,-10%[76.3 µM],/,/
COc1ccc(NS(=O)(=O)c2ccc3[nH]c(=O)ccc3c2)cc1OC,/,/,/,-17%[76.3 µM],/,/
CCc1ccc(C(=O)CC2(O)C(=O)N(CCc3ccccc3)c3ccc(Cl)cc32)cc1 (configuration not stated),/,/,/,7%[76.3 µM],/,/
CC(C)C[C@H](NC(=O)[C@H](CO)NC(=O)[C@@H]1CCCN1C(=O)[C@H](Cc1ccc(O)cc1)NC(=O)[C@H](CC(C)C)NC(=O)[C@H](CC(C)C)NC(=O)[C@@H]1CCCN1C(=O)[C@@H](NC(=O)[C@H](CO)NC(=O)[C@H](CO)NC(=O)[C@H](CO)NC(=O)[C@H](CO)NC(=O)[C@@H]1CCCN1C(=O)[C@@H](NC(=O)[C@@H](N)CO)C(C)C)[C@@H](C)O)C(=O)N[C@@H](C)C(=O)N[C@@H](CC(C)C)C(=O)N1CCC[C@H]1C(=O)N[C@@H](C)C(=O)N1CCC[C@H]1C(=O)O,-1%,/,/,/,0%,-2%
CC(C(=O)Nc1ccc(OC(F)(F)F)cc1)N1Cc2ccccc2C1=O (configuration not stated),/,/,/,-21%[76.3 µM],/,/
CCOc1ccc(-c2cnc(NCc3ccc(C(F)(F)F)cc3)n2C)cc1,/,/,/,32µM*,/,/
CCN(CC)c1ccc(NC(=S)NC(=O)c2ccco2)cc1,-9%,6,13%,11µM*,-1%,-4%
CCc1ccc(NC(=O)Nc2cccs2)cc1,-5%,0,2%,?,-16%,-3%
Cc1cc(O)c(/C=N/Nc2ccccc2Cl)c(=O)o1,-4%,-4,-1%,25µM*,9%,-2%
Fc1ccc(-c2nc3ccccn3c2NCc2ccc3c(c2)OCO3)cc1,1%,0,2%,?,-3%,?
O=C1CC(Nc2ccc(N3CCOCC3)cc2)C(=O)N1c1ccccc1F (configuration not stated),0%,-9,0%,25µM*,1%,-4%
CSCC[C@H](NC(=O)[C@H](CC(C)C)NC(=O)CCNC(=O)[C@@H](NC(=O)[C@H](Cc1ccccc1)NC(=O)[C@H](CO)NC(=O)[C@@H](N)CC(=O)O)C(C)C)C(N)=O,5%,/,/,/,-9%,-1%
COc1ccc(NCC(=O)Nc2ccc(Br)cc2F)c(OC)c1,3%,0,2%,40µM*,-7%,3%
Cc1ccc(O)c(Nc2c3ccccc3nc3ccccc23)c1,/,/,/,11µM*,/,?
O=C(O)CC1=C(O)C(=O)N(c2ccccc2)C1c1ccc(Br)cc1 (configuration not stated),-3%,6,0%,25µM*,-13%,13%
CC/C(=C\C(=O)c1ccncc1)Nc1ccc(O)cc1,-8%,-14,-8%,45µM*,9%,3%[2.35 µM]
SMILES,GAA spleen mod,GLA inh pH 4.5,GAA inhib,GAA glycogen mod,aGal spleen mod,N370S GC mod
Cc1cccn2c(Nc3ccccc3)c(-c3ccc(N4CCOCC4)cc3)nc12,/,/,/,4µM*,/,/
O=C1CC(Nc2ccc(N3CCOCC3)cc2)C(=O)N1C1CCCCC1 (configuration not stated),-1%,1,0%,13µM*,9%,-4%
Oc1ccc(/C=N/Nc2ccccc2)cc1,1%,11,8%,?,-2%,-2%
COc1cc(-c2nc3ncccn3c2Nc2ccc(C)cc2C)ccc1O,/,/,/,10µM*,/,/
CCOc1ccc(NC(=O)CC2C(=O)N(c3ccc(F)cc3)C(=O)N2Cc2ccc(OC)c(OC)c2)cc1 (configuration not stated),/,/,/,8%[76.3 µM],/,/
CCOc1cc(CNCCO)cc(Br)c1OCc1ccc(Cl)cc1Cl,-9%,-3,-15%,-4%,-4%,10µM*
Oc1ccc(/C=N\Nc2cc(N3CCOCC3)nc(N3CCOCC3)n2)c(O)c1,-2%,-4,-11%,10µM*,3%,-11%
C=C(C)c1cccc(C(C)(C)NC(=O)Nc2cccnc2)c1,/,/,/,-1%[76.3 µM],/,22µM*
c1ccc(-c2nc3ccccn3c2NC2CCCC2)nc1,0%,-1,-1%,11µM*,9%,-18%
COc1cc(-c2cn[nH]c2N)cc(OC)c1OC,?,-6,?,11µM*,7%,-12%
